Experiment [1] has as its system Saccharomyces cerevisiae BY4741 SeMeCo community. In words: mean cell size (pixel area) (pixels); higher = larger cells. Particulars: 10 µM; 24 h; SM minimal medium. In a few lines: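 In this assay, mean cell pixel area per well was obtained from automated confocal images of paraformaldehyde-fixed yeast analysed in Harmony. The cells were a Saccharomyces cerevisiae BY4741 community with four plasmids, each complementing one auxotrophy and carrying a fluorescent marker, grown for 24 h in SM medium with drug at a final 10 µM in 384-well plates. Values are averaged across 3 replicates. Same SeMeCo high-content imaging drug screen: Selleck FDA-approved drugs at 10 µM, 24 h in SM medium, 384-well plates, 3 replicates.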

For experiment [2] the test system is unchanged. Description: z-score of prototroph abundance vs DMSO median; higher = larger share of this subpopulation than in DMSO controls. As to conditions: 10 µM; 24 h; SM minimal medium; subpopulation (auxotrophy): Prototroph. The procedure, abridged: (§1)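 Four plasmids, each restoring a single auxotrophy and encoding a distinct fluorescent protein, were carried by a Saccharomyces cerevisiae BY4741 community. After overnight growth to OD600 1.0 and dilution to 0.3, 70 µl per well was grown for 24 h in minimal SM medium on 384-well plates acoustically predosed with library drugs at 10 µM final. Following paraformaldehyde fixation, automated confocal microscopy was used, with single-auxotroph fluorescent strains defining thresholds and autofluorescence correction. Subpopulation abundance was then scored as a z-score against the vehicle-well median.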

The test system is the same in experiment [3]. Description: z-score of subpopulation abundance vs DMSO median, subpopulation auxotrophic for L; higher = larger share of this subpopulation than in DMSO controls. As to conditions: 10 µM; 24 h; SM minimal medium; subpopulation (auxotrophy): L. In a few lines:
as §1

Experiment [4] has the same test system. In words: z-score of subpopulation abundance vs DMSO median, subpopulation auxotrophic for U; higher = larger share of this subpopulation than in DMSO controls. Particulars: 10 µM; 24 h; SM minimal medium; subpopulation (auxotrophy): U. In a few lines: as §1
Experiment [5] shares this test system. Description: z-score of subpopulation abundance vs DMSO median, subpopulation auxotrophic for H; higher = larger share of this subpopulation than in DMSO controls. Particulars: 10 µM; 24 h; SM minimal medium; subpopulation (auxotrophy): H. The procedure, abridged:
as §1

Experiment [6] shares this test system. In words: z-score of subpopulation abundance vs DMSO median, subpopulation auxotrophic for LM; higher = larger share of this subpopulation than in DMSO controls. As to conditions: 10 µM; 24 h; SM minimal medium; subpopulation (auxotrophy): LM. In a few lines:
as §1

Experiment [7] has the same test system. Description: z-score of subpopulation abundance vs DMSO median, subpopulation auxotrophic for HM; higher = larger share of this subpopulation than in DMSO controls. Particulars: 10 µM; 24 h; SM minimal medium; subpopulation (auxotrophy): HM. In a few lines:
as §1

The test system is the same in experiment [8]. In words: z-score of subpopulation abundance vs DMSO median, subpopulation auxotrophic for HU; higher = larger share of this subpopulation than in DMSO controls. Particulars: 10 µM; 24 h; SM minimal medium; subpopulation (auxotrophy): HU. The procedure, abridged:
as §1

Experiment [9] has the same test system. Description: z-score of subpopulation abundance vs DMSO median, subpopulation auxotrophic for UM; higher = larger share of this subpopulation than in DMSO controls. As to conditions: 10 µM; 24 h; SM minimal medium; subpopulation (auxotrophy): UM. The procedure, abridged:
as §1

Experiment [10] has the same test system. In words: z-score of subpopulation abundance vs DMSO median, subpopulation auxotrophic for LUM; higher = larger share of this subpopulation than in DMSO controls. Particulars: 10 µM; 24 h; SM minimal medium; subpopulation (auxotrophy): LUM. In a few lines:
as §1

For experiment [11] the test system is unchanged. Description: z-score of subpopulation abundance vs DMSO median, subpopulation auxotrophic for HLUM; higher = larger share of this subpopulation than in DMSO controls. As to conditions: 10 µM; 24 h; SM minimal medium; subpopulation (auxotrophy): HLUM. The procedure, abridged:
as §1

The test system is the same in experiment [12]. In words: z-score of subpopulation abundance vs DMSO median, subpopulation auxotrophic for LU; higher = larger share of this subpopulation than in DMSO controls. Particulars: 10 µM; 24 h; SM minimal medium; subpopulation (auxotrophy): LU. In a few lines: as §1
For experiment [13] the test system is unchanged. Description: z-score of subpopulation abundance vs DMSO median, subpopulation auxotrophic for HL; higher = larger share of this subpopulation than in DMSO controls. As to conditions: 10 µM; 24 h; SM minimal medium; subpopulation (auxotrophy): HL. The procedure, abridged:
as §1

The test system is the same in experiment [14]. In words: z-score of subpopulation abundance vs DMSO median, subpopulation auxotrophic for HLM; higher = larger share of this subpopulation than in DMSO controls. Particulars: 10 µM; 24 h; SM minimal medium; subpopulation (auxotrophy): HLM. In a few lines: as §1
The test system is the same in experiment [15]. In words: z-score of subpopulation abundance vs DMSO median, subpopulation auxotrophic for HUM; higher = larger share of this subpopulation than in DMSO controls. Particulars: 10 µM; 24 h; SM minimal medium; subpopulation (auxotrophy): HUM. The procedure, abridged:
as §1

Where a name gives a salt, the structure may show the parent alone. ± gives the standard deviation of the averaged measurements.

As for `CCCCCCCCCC(=O)CC(O)S(=O)(=O)O` (stereo not drawn) [Sodium Houttuyfonate], the mean cell size in [1] worked out at 12.02 ± 0.032.
Consider `CCC1=C(C)CN(C(=O)NCCc2ccc(S(=O)(=O)NC(=O)N[C@H]3CC[C@H](C)CC3)cc2)C1=O` [Glimepiride], for which the mean cell size in [1] was 12.5 ± 0.2. For the same compound, the “z-score of prototroph abundance” value in experiment [2] is -0.13. The “z-score of subpopulation abundance” value in experiment [3] is 0.24; in [4] it was -0.47; in experiment [5], -0.23; in experiment [6], 0.34; in [7], 0.24; in experiment [8] it was 0.22. Besides, the “z-score of subpopulation abundance” value in experiment [9] was 0.19; in experiment [10], -0.01; in [11], 0.7.
On to `C=CC1=C(C(=O)O)N2C(=O)[C@@H](NC(=O)/C(=N\O)c3csc(N)n3)[C@H]2SC1` [Cefdinir], for which the mean cell size in [1] came out at 12.48 ± 0.068.
Turning to `COC(=O)C1=C(C)NC(C)=C(C(=O)OC(C)(C)CN(C)CCC(c2ccccc2)c2ccccc2)C1c1cccc([N+](=O)[O-])c1` (stereo not drawn) [Lercanidipine], the mean cell size in experiment [1] came out at 12.1 ± 0.16. Also, the “z-score of subpopulation abundance” value in [4] was -0.86; in experiment [5], 2.07; in experiment [12], 0.17; in [6], 0.9; in [7], 0.81; in experiment [8], 0.16. In addition, the “z-score of subpopulation abundance” value is -0.89 in experiment [9]; 2.31 in experiment [13]; 1.04 in [14]; 0.23 in [15]; 0.13 in [10].
On to `Nc1nc2c(ncn2COCCO)c(=O)[nH]1` [Aciclovir], for which, in [1], the mean cell size worked out at 12.5 ± 0.32. For the same compound, the “z-score of prototroph abundance” value in [2] was determined as 0.49. In addition, the “z-score of subpopulation abundance” value in experiment [3] is 1.26; in [4] it was -0.49; in experiment [5] it was -0.28; in [6], 0.9; in experiment [7], -0.46; in [8] it was -0.91. Also, the “z-score of subpopulation abundance” value is -0.79 in experiment [9]; -0.76 in [13]; -0.49 in experiment [14]; 0.25 in experiment [10]; 0.48 in experiment [11].
The compound `C=C1c2cccc(O)c2C(=O)C2=C(O)[C@]3(O)C(=O)C(C(N)=O)=C(O)[C@@H](N(C)C)[C@@H]3[C@@H](O)[C@H]12` [Methacycline HCl] came in with a mean cell size in [1] of 12.2 ± 0.23.
Same read-out and setting: with `CCCCCCCCCC(=O)N[C@H]1[C@H](Oc2c3cc4cc2Oc2ccc(cc2Cl)[C@@H](O[C@@H]2O[C@H](CO)[C@@H](O)[C@H](O)[C@H]2NC(C)=O)[C@@H]2NC(=O)[C@H](NC(=O)[C@@H]4NC(=O)[C@H]4NC(=O)[C@@H](Cc5ccc(c(Cl)c5)O3)NC(=O)[C@H](N)c3ccc(O)c(c3)Oc3cc(O)cc4c3)c3ccc(O)c(c3)-c3c(OC4O[C@H](CO)[C@@H](O)[C@H](O)[C@@H]4O)cc(O)cc3[C@@H](C(=O)O)NC2=O)O[C@H](CO)[C@@H](O)[C@@H]1O` (stereo partly drawn) [Teicoplanin] the figure was 11.8 ± 0.16; with `C[C@H]1c2cccc(O)c2C(=O)C2=C(O)[C@]3(O)C(=O)C(C(N)=O)=C(O)[C@@H](N(C)C)[C@@H]3[C@@H](O)[C@@H]21` [Doxycycline monohydrate], 12.2 ± 0.19; with `C[C@@H]1NC(=O)[C@@H](N)CNC(=O)[C@H](C2CCNC(=N)N2)NC(=O)/C(=C/NC(N)=O)NC(=O)[C@H](CNC(=O)CC(N)CCCN)NC1=O.N=C1NCC[C@H]([C@@H]2NC(=O)/C(=C/NC(N)=O)NC(=O)[C@H](CNC(=O)C[C@@H](N)CCCN)NC(=O)[C@H](CO)NC(=O)[C@@H](N)CNC2=O)N1` [Capreomycin Sulfate], 12.1 ± 0.22.
Same read-out and setting: the result for `C[C@H]1c2cccc(O)c2C(=O)C2=C(O)[C@]3(O)C(=O)C(C(N)=O)=C(O)[C@@H](N(C)C)[C@@H]3[C@@H](O)[C@@H]21` [Doxycycline] reads 12.1 ± 0.32.
